LMP1 NFkB inh – Epstein-Barr LMP1 NF-kappaB reporter inhibition; AID 504558; LMP1-induced NF-kappaB luciferase reporter cells, luminescence; inhibition, % at 12.5 µM; actives 0.69% (n = 350,000); in the data active = inhibition above about 41%;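 also: 0% = neutral control wells and 100% = reference inhibitor control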
LGR2 inh – blocks bursicon-induced cAMP signaling via Drosophila LGR2. HEK293 LGR2, CRE-luciferase, bursicon-stimulated, 4 h. inhibition, % at 9.99 µM. actives 0.35% (n = 380,000). AID 720647;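 active = drop in luminescence signal, shown as inhibition above about 50% in the replicate tests, limit read from the data, passing the limit was not always enough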;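 also: agonist challenge used bursicon conditioned medium at about half maximal strength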
TROY signal inh – inhibitors of TROY-dependent NF-kB signaling; actives 0.98% (n = 360,000); Q293 LMP1-TROYcd NF-kB luciferase reporter, 4 h; inhibition, % at 10 µM; AID 1347056;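 active = compounds whose plate-normalised and pattern-corrected inhibition of the luciferase reporter signal at the single screening dose is 50% or more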
MITF act – activators of MITF-driven TRPM1 promoter activity in SK-MEL-5 cells; SK-MEL-5 TRPM1-promoter luciferase, 24 h; % of positive control, neutral wells = 0; activation, % at 12.5 µM; actives 0.75% (n = 300,000);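 active = mean activation of at least 80% with every replicate also reaching 80%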;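 also: 0% = neutral control wells and 100% = parthenolide positive control wells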
TRPM1 prom inh – MITF TRPM1 promoter inhibition in SK-MEL-5 cells | SK-MEL-5 TRPM1 promoter luciferase, 24 h | inhibition, % at 12.5 µM | actives 0.83% (n = 330,000);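 active = mean inhibition across replicates of 60% or more, whatever share of single replicates reaches that level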
TWEAK Fn14 block – blocks TWEAK-Fn14 interaction in a reporter cell assay | TWEAK-stimulated Fn14 reporter cells, luciferase luminescence, 8 h | inhibition, % at 10 µM | actives 2% (n = 360,000); in the data active = inhibition above about 50%
* = called active by the depositor; x = no result shown. Sampled rows, rich in hits. Any-hit rate of the full collection: about 3%.

SMILES	LMP1 NFkB inh	LGR2 inh	TROY signal inh	MITF act	TRPM1 prom inh	TWEAK Fn14 block
Cn1cccc1Cc1nnc(SCC(=O)N2CCc3ccccc32)n1-c1ccc(F)cc1	-8	-5	10	-9	9	57*
Cc1noc(C)c1S(=O)(=O)Nc1ccc2c(c1)C(=O)N([C@@H](C)CO)C[C@H](C)[C@H](CN(C)Cc1ccccc1)OCCCC[C@@H](C)O2	x	-3	x	x	x	x
O=C(c1ccncc1)N1CC2(C1)[C@@H](c1ccccc1)[C@H](CO)N2C(=O)CC1CC1	x	-4	x	x	x	x
Cc1ccc(S(=O)(=O)N(C)C[C@@H]2Oc3ncc(-c4ccc(F)cc4)cc3C(=O)N([C@H](C)CO)C[C@@H]2C)cc1	x	7	x	x	x	x
O=C(C1CCC1)N1CC(=O)N2[C@H](CO)[C@H](c3ccc(-c4ccccc4F)cc3)[C@@H]2C1	x	14	x	x	x	x
CC(C)c1ccc(S(=O)(=O)/N=C2/C=C(Sc3ncn[nH]3)C(=O)c3ccccc32)cc1	-1	x	62*	-56	60	92*
O=C(C1CC1)N1C[C@H]2[C@@H](c3ccccc31)[C@@H](CO)N2C(=O)c1ccccn1	x	-3	x	x	x	x
Cc1cc(C)nc(/N=C(\N)Nc2ccc(OCCC(C)C)cc2)n1	16	6	28	x	65*	-12
O=c1c(Cl)c(Cl)cnn1Cc1ccccc1Cl	x	-2	x	x	x	x
O=c1[nH]c(NCc2ccccc2)nc2c1CCC2	-12	x	-7	x	-9	-5
COc1ccccc1C=NN=C(NN=Cc1ccccc1OC)NN=Cc1ccccc1OC	37	46	56*	-86	88*	101*
Cc1cccc(C)c1NC(=O)COC(=O)c1ccc2c(c1)OCO2	5	-12	3	-8	10	1
Cc1ccccc1-c1ccc2c(c1)O[C@H](CN(C)C(=O)C1CC1)[C@H](C)CN([C@H](C)CO)S2(=O)=O	x	0	x	x	x	x
Cc1cccc2sc(NC(=O)c3ccc(OCC4CCCO4)cc3)nc12 (stereo not given)	5	-44	33	16	-10	85*
O=C(Nc1ccc2c(c1)[C@H]1C[C@H](CC(=O)N3CCc4ccccc4C3)O[C@@H](CO)[C@H]1O2)NC1CCCC1	x	12	x	x	x	x
O=C(Nc1ccc2c(c1)OCCO2)c1ccc(Br)c(S(=O)(=O)N2CCOCC2)c1	22	x	61*	-8	8	82*
CCCCCOc1ccc(NS(C)(=O)=O)cc1	78*	x	-40	33	-28	-19
CCOc1ccc2nc(NC(=O)CSCC(=O)Nc3cc(C)on3)sc2c1	-11	-16	-29	104*	-100	-14
CC(C)CC#Cc1ccc2c(c1)O[C@@H](CN(C)C(=O)CC1CC1)[C@H](C)CN([C@H](C)CO)S2(=O)=O	x	11	x	x	x	x
CCC(=O)Nc1ccc2c(c1)C(=O)N(C)[C@H]1CC[C@H](CC(=O)NCCc3ccncc3)O[C@H]1CO2	x	-2	x	x	x	x
O=C(NCCc1csc(-c2cccnc2)n1)c1cccc2ccccc12	89*	10	-5	5	-6	-8
C[C@@H]1CN([C@H](C)CO)C(=O)c2cc(/C=C/c3ccccc3)cnc2O[C@@H]1CN(C)C(=O)Nc1ccc(C(F)(F)F)cc1	x	18	x	x	x	x
COc1ccc(OC)c(NC(=O)c2cc(-c3cc(Cl)ccc3O)n[nH]2)c1	-28	x	51*	x	5	55*
CN1CCN(c2ccccc2NC(=O)c2ccc([N+](=O)[O-])o2)CC1	-7	x	-4	-77	79*	8
C=CCC[C@@H](Cc1ccc(F)cc1)C(=O)OC[C@@H](NC(=O)[C@H](CC=C)CC(=O)N(CCO)Cc1ccccc1)c1ccccc1	9	43	13	-6	8	56*
SMILES	LMP1 NFkB inh	LGR2 inh	TROY signal inh	MITF act	TRPM1 prom inh	TWEAK Fn14 block
O=c1cc(-c2ccccc2)[nH]n1-c1ccccc1	0	3	53*	-1	4	1
N#C[C@H]1[C@@H](c2ccc(C3=CCCCC3)cc2)[C@H](CO)N1C(=O)c1ccccn1	x	88*	x	x	x	x
O=C(C[C@@H]1CC[C@H]2[C@@H](COC[C@@H](O)CN2C(=O)c2ccncc2)O1)NC1Cc2ccccc2C1	x	-13	x	x	x	x
C[C@@H]1CN([C@@H](C)CO)C(=O)c2cccc(NC(=O)CCCCCC(=O)Nc3ccccc3N)c2O[C@@H]1CN(C)C(=O)Nc1ccccc1	x	-6	x	x	x	x
O=C(C[C@@H]1CC[C@H](NC(=O)Nc2ccccc2F)[C@@H](CO)O1)NCc1ccc(F)cc1	x	2	x	x	x	x
N#CCCN(Cc1ccccc1)C(=S)Nc1ccc(F)cc1	-31	x	-4	x	-12	5
CN(C)/C=C/C(=O)/C=C/c1ccc(Cl)cc1	-15	-31	-67	47	-50	-20
COc1cccc2sc3ccc(C#Cc4ccc(N)cc4)cc3c(=O)c12	0	-67	-40	102*	-96	-18
COCC(=O)NCCc1nc2ccccc2[nH]1	-1	7	-10	x	x	-8
CS(=O)(=O)N(CCc1ccccc1)CC(=O)N1CCN(c2ccccc2)CC1	-10	x	5	x	10	3
CCOc1ccc(-n2c(C)c(C(C)=O)c3cc(OC(C)=O)ccc32)cc1	32	33	42	x	x	79*
COc1ccc(-c2cn3c(n2)CCC3)cc1	21	x	-62	55	-55	-3
O=[N+]([O-])c1cccc(-c2nc(-c3ccccc3)no2)c1	-76	-40	-49	22	-18	-6
O=C(/C=C/c1ccc(F)cc1)c1ccccc1Br	-13	7	1	21	-22	63*
COc1ccc(-c2nn(-c3ccccc3)cc2C(=O)N/N=C/c2ccc([N+](=O)[O-])o2)cc1	-68	-6	-1	-89	90*	25
CC(C)[C@@H](C)NC(=O)N(C)C[C@H]1OCc2ccccc2-c2ccccc2C(=O)N([C@@H](C)CO)C[C@H]1C	x	5	x	x	x	x
Cc1ccc(C(=S)N2CCN(Cc3ccccc3)CC2)cc1	-3	15	-12	-8	9	-17
Cc1nc2sc(-c3ccccc3)cc2c(=O)n1-n1cccc1	-58	x	-2	102*	-109	-17
C[C@@H]1CN([C@@H](C)CO)C(=O)c2cc(NC(=O)NC3CCCCC3)ccc2O[C@H]1CN(C)CC1CCCCC1	x	4	x	x	x	x
O=C(O)c1ccc(N=Nc2c(O)ccc3ncccc23)cc1	-33	30	-16	-23	29	59*
OCCNc1nc2ccccc2nc1NCCO	5	x	13	x	-9	-7
O=[N+]([O-])c1cc2no[n+]([O-])c2cc1N1CCCCC1	-76	7	-2	x	80*	16
CCS(=O)(=O)Nc1ccc2c(c1)C(=O)N(C)C[C@H](OC)[C@H](C)CN(C)[C@@H](C)CO2	x	17	x	x	x	x
O=C(COC(=O)c1cccs1)c1ccc2ccccc2c1	16	x	-70	x	-74	-12

Screening data (PubChem BioAssay)
